PubChem BioAssay AID1851 (National Center for Advancing Translational Sciences (NCATS), 2009)
Values joined by “and” are separate entries in the source; they are usually repeats but may differ in a detail not shown here. Equal entries are not always repeated. The whole screen tested about 16,000 compounds, of which about 5,800 (36%) were called active. About 23% were inconclusive and are not listed. Calls follow the shape of the dose curve; as a rule, active = well fitted curve in the direction sought with a large enough effect; inconclusive = small, poorly fitted or top-dose-only effect, or effect the other way; inactive = no such curve, though single readings can be large or run the other way. The list shows a part of the results. More than one record can exist for a structure, and the calls need not agree. Square brackets hold non-standard residues; d marks the D form. Peptide text beside a SMILES is read from it.

Each compound was assayed against Cytochrome P450 2C19 (Homo sapiens) (UniProt P33261) (assay: Cytochrome panel assay with activity outcomes). Details: recombinant CYP, pro-luciferin dealkylation, luminescence, p450-cyp2c19; series mostly up to 57.1 µM.
Sequence of Cytochrome P450 2C19 (Homo sapiens) (P33261 whole entry, looked up): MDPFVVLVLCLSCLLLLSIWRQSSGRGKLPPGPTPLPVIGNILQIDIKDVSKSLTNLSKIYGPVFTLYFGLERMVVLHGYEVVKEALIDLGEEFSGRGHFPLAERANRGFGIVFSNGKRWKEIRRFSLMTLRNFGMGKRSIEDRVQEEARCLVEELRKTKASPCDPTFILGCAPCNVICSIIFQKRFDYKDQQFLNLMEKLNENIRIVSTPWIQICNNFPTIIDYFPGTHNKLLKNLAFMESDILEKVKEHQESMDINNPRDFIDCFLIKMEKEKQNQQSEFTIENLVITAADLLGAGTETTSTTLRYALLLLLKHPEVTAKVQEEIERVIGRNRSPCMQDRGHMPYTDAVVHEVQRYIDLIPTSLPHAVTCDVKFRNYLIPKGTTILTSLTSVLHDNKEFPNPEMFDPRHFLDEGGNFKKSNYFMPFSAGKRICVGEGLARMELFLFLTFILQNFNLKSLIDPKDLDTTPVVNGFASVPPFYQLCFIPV
% is scaled to controls: 0 for no effect and ±100 for the full control effect.

Structure (SMILES)	AC50	activity, negative = inhibition
COc1ccc(NC(=O)N2CCCC3(CCN(C(=O)c4cccn4C)CC3)C2)cc1	inactive	
COc1cc([C@H](O)C(=O)O)ccc1O	inactive	
COc1ccc(-n2c(=O)c(CCc3ccccc3)nc3cnc(N4CCN(C)CC4)nc32)cc1	inactive	
CC(=O)c1ccc(S(=O)(=O)NC(=O)NC2CCCCC2)cc1		-9.92% [at 25.6 µM] (inactive)
CC(O)CN(CCC(N)=O)CCC(N)=O (stereo not drawn)	inactive	
NC1(C(=O)O)C[C@@H](C(=O)O)[C@H](C(=O)O)C1	inactive and 7.94 µM (active)	
Cc1nc2cnc(N3CCN(C)CC3)nc2n(-c2ccccc2)c1=O	inactive	
COc1ccc(C(=O)CN(C(=O)c2ccc(Cl)cc2)N2C(=O)c3ccccc3C2=O)cc1	4.47 µM (active)	
CCN(c1ccc(NC(=O)COC(=O)c2ccc3ccccc3n2)cc1)C(C)C	4.47 µM (active)	
NC(=O)c1ccc[n+](CC(=O)OCCC23CC4CC(CC(C4)C2)C3)c1	inactive	
NNCCc1ccccc1	794 nM (active) and 316 nM (active)	
NCC(=O)N[C@H](CO)C(=O)O (H-Gly-[dS]-OH)		-0.959% [at 11.4 µM] (inactive)
COc1ccc2c(c1)c(CC(=O)O)c(C)n2C(=O)c1ccc(Cl)cc1	inactive	
CC(C)NC[C@H](O)c1cc(O)cc(O)c1	inactive	
Cn1c(-c2ccc(CN3CCCCC3)o2)nc2ccccc21	inactive	
CCCNC(=O)OC[C@@H]1O[C@H](CCO/N=C(\C)CCN2CCc3nc(CC)c(CC)cc3C2)C=C[C@@H]1Oc1ccc(OC)cc1		-24.5% [at 11.4 µM] (inactive)
O=C(CCCCCn1c(=O)[nH]c2ccsc2c1=O)NCc1ccc2c(c1)OCO2	10 µM (active)	
COc1cccc(C=NC=Nc2cccc(OC)c2)c1	inactive	
Cn1cccc1/C=N/NC(=O)c1sc2ccccc2c1Cl	7.94 µM (active)	
Cc1ccc(C)c(NC(=O)C2CC3c4ccccc4C2c2ccccc23)c1 (stereo not drawn)	20 µM (active)	
CCOC(=O)c1cc(-c2ccccc2)sc1NC(=O)c1ccc(OC)cc1	7.94 µM (active)	
CN1/C(=C\C(=O)COC(=O)Cn2nnc(-c3ccccc3)n2)C(C)(C)c2ccccc21	11.2 µM (active)	

Structure (SMILES)	AC50	activity, negative = inhibition
O=C(c1ccncc1)N1CCC2(CC1)CN(c1ccccc1)C2	0.316 µM (active)	
COc1cccc(Cn2c(=O)c(-c3cccs3)nc3cnc(OCc4ccccc4)nc32)c1	inactive	
N#Cc1cccc(NC(=O)N2CC3(CCN(C(=O)c4cnccn4)CC3)C2)c1	inactive	
CC(C)(C)OC(=O)N1CCCC1C(=O)NCCc1ccccc1 (stereo not drawn)	6.31 µM (active)	
COc1ccccc1CN1CC[C@@]2(CCCN(C(=O)c3cccn3C)C2)C1	inactive	
Cc1cc(NC(=O)c2ccccc2Cl)c(C(C)C)cc1O	3.98 µM (active)	
O=C(c1cnccn1)N1CCC2(CC1)CCN(c1ncccn1)CC2	inactive	
O=C(O)c1cc(N=Nc2ccc([N+](=O)[O-])cc2)ccc1O		-3.05% [at 11.4 µM] (inactive)
Cc1c(C)c(C)c(CC2(C)CSC2)c(CC2(C)CSC2)c1C		35.5% [at 11.4 µM] (inactive)
CCOc1ccc(C(=O)CN2CCN(S(=O)(=O)c3ccc(F)cc3)CC2)cc1	7.08 µM (active)	
c1ccc2c(c1)c1ccccc1n2Cn1c2ccccc2c2ccccc21	0.398 µM (active)	
Cc1ccc(C)c(Cn2cnc3c(cnn3C(C)(C)C)c2=O)c1	0.398 µM (active)	
CCN1C(=O)/C(=C2\SC(N3CCCCC3)=NC2=O)c2ccccc21	14.1 µM (active)	
CCOc1cc(C)ccc1OCc1nnc(SCC(=O)c2cccc([N+](=O)[O-])c2)n1CC	inactive	
COc1ccc(O)c(/C=N/NC(=O)c2ccc(OCc3cccc(Br)c3)cc2)c1	inactive	
O=C(Cc1ccc(Cl)cc1)NNC(=O)Nc1cccc2ccccc12	inactive	
O=C(CN1CCCC1)N/N=C/c1ccc(-c2cccc(Cl)c2)o1	22.4 µM (active)	
CCNc1ncc2nc(-c3ccccc3)c(=O)n(CCc3ccccc3)c2n1	1 µM (active)	
C#C[C@@]1(O)CC[C@@H]2[C@@H]3CCC4=C(CCC(=O)C4)[C@H]3CC[C@]21C	0.0631 µM (active)	
CON(C)C(=O)c1nnc2c3ccccc3n(S(=O)(=O)c3ccc(C)cc3)c2n1		16% [at 11.4 µM] (inactive) and 19.4% [at 11.4 µM] (inactive)
CC(C(=O)NCc1ccc2c(c1)OCO2)N1c2cccc3cccc(c23)S1(=O)=O (stereo not drawn)	0.794 µM (active)	
